According to PubChem BioAssay (NCATS):
Inconclusive results are not listed. Active and inactive are the calls of the source. Calls follow the shape of the dose curve; as a rule, active = well fitted inhibition curve with a large enough effect; inconclusive = small, poorly fitted or top-dose-only effect; inactive = no such curve, though single readings can be large or run the other way.

Target: Tyrosine-protein kinase Yes (Homo sapiens) (UniProt P07947)
Assay: qHTS for small molecule inhibitors of Yes1 kinase: Primary Screen (AID 686947); also: nearly all actives have a fitted effect of over 60% in size
Conditions: Yes1 kinase biochemical qHTS inhibition; series mostly up to 76.9 µM; activity change, negative = inhibition: at the top concentration
From the text: The Src family of non-receptor protein tyrosine kinases contains nine members, including Yes1, Src, Fyn, Lyn, and […]. These kinases have important roles in a variety of cellular functions, such as cell proliferation, survival, and differentiation. Src, the most well characterized member of this family, has been previously identified as a proto-oncogene. […] In melanoma, it has been shown that Yes1, and not other family members, such as Src, is functionally involved in the malignant phenotype. Additionally, a recent study examining the downregulation of Yes1 by shRNA found significant effects on cell survival/growth for basal-like and Her2-positive breast cancers. Despite the potential for Yes1 to be a target for the above-described cancers, there are very few reports on the identification of potent and selective inhibitors of Yes1 kinase. Antagonists of Yes1 would further elucidate Yes1 biology and help to confirm whether Yes1 is a viable target for therapeutic intervention in a variety of cancers.
A compound that inhibits Yes1 could be important for the treatment of various cancers in which Yes1 is highly expressed and can also be used as a tool compound to help further elucidate Yes1 biology. To that end, we have developed a sensitive HTS biochemical assay for Yes1 activity. This assay was screened against several small compound libraries to look for modulators of activity. Inhibition is the desired output for this assay.
NIH Molecular Libraries Probe Production Centers Network [MLPCN]
NIH Chemical Genomics Center [NCGC]
Two micoliter of Yes1 enzyme (columns 1-2, 5-48; Millipore, Billerica, MA) are dispensed into Greiner, white solid-bottom 1536-well assay plates; columns 3 and 4 receive buffer without Yes1 as a control for maximum inhibition. Compounds (23 nL) are then transferred via Kalypsys pin tool equipped with 1536-pin array (10 nL slotted pins, V&P Scientific, San Diego, CA). […] Following addition of compound and a 20 minute incubation, 1 uL of substrate (ATP and poly-E4Y from Sigma-Aldrich, St. Louis, MO) is added, and the biochemical reaction is allowed to progress for 60 minutes at room temperature. The production of ADP is then quantified by the ADP-Glo Kit (Promega, Madison, WI). First, 2 uL of the first kit reagent is added, and the reaction is incubated for 45 minutes; then, 4 uL of the second kit reagent are added and the reaction is incubated for 30 minutes at which time the luminescence is read on a Viewlux plate reader (Perkin-Elmer, Waltham, MA). The final concentration of reagents in the reaction are 4 nM Yes1, 0.1 mM ATP, 100 uM EGTA, 10 mM MgCl2, 0.3 mg/mL poly(E4Y), 50 mM Tris pH 7.5, 1 mM DTT, 150 mM NaCl, 0.01% Brij-35, and 5% glycerol. Data are normalized to DMSO-treated control columns with (maximum signal) and without (minimum signal) enzyme.
Potency is read from the fitted curve at half-maximal effect.

Chain of Tyrosine-protein kinase Yes (Homo sapiens) (P07947 whole entry, looked up): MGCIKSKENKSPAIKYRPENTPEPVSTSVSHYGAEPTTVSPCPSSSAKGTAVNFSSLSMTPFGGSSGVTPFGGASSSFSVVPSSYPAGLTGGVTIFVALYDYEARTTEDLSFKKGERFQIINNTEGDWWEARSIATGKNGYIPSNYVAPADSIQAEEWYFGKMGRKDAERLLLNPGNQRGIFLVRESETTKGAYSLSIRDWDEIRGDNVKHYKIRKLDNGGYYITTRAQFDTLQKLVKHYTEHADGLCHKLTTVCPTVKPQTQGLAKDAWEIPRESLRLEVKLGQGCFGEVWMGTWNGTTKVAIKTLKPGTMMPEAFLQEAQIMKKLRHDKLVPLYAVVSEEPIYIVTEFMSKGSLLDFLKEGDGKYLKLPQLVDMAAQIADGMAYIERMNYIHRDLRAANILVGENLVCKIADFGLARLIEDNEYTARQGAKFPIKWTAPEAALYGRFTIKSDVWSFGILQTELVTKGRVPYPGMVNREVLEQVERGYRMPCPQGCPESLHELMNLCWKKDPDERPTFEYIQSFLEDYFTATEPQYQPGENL

Row | Compound | Potency | activity change, negative = inhibition
1 | Cc1ccc(Nc2ccnc(Nc3cccc(C(N)=O)c3)n2)cc1O | 0.0292 µM (active) | 
2 | COc1ccccc1Nc1ncc(-c2ccccc2)o1 | 9.23 µM (active) | 
3 | CS(=O)(=O)CCNCc1ccc(-c2ccc3ncnc(Nc4ccc(OCc5ccccc5)c(Cl)c4)c3c2)o1 | 0.923 µM (active) | 
4 | Cc1ccc2c(-c3ccnc(Nc4ccccc4)n3)c(-c3ccc(F)cc3)nn2n1 | 0.116 µM (active) | 
5 | NS(=O)(=O)c1ccc(N=Nc2c(O)[nH]c3ccc(C(=O)NCc4ccncc4)cc23)cc1 | 4.63 µM (active) | 
6 | CN1CCC(n2cnc(-c3ccc(F)cc3)c2-c2ccnc(NCCO)n2)CC1 |  | -24.2% (inactive)
7 | COc1cc(C)c(NC(=O)CN(C)C)cc1Nc1nc(Nc2cccc(F)c2C(N)=O)c2cc[nH]c2n1 |  | 32.8% (inactive)
8 | COC(=O)Nc1nc2ccc(S(=O)(=O)c3ccc(NC(=O)Nc4cc(C(F)(F)F)ccc4F)cc3)cc2[nH]1 |  | -14% (inactive)
9 | Cc1ccc(C(=O)NC2CC2)cc1-c1ccc2[nH]ncc2c1 |  | 2.15% (inactive)
10 | CC(=O)Nc1cccc(C#Cc2cncnc2Nc2ccc(OCc3cccc(F)c3)c(Cl)c2)n1 |  | -14% (inactive)
11 | CC(C)c1ccc(-c2cc(-c3cn[nH]c3-c3ccccn3)ccn2)cc1 | 23.2 µM (active) | 
12 | COc1cccc(-n2ncc3c(NN=Cc4cccc(F)c4)ncnc32)c1 | 0.146 µM (active) | 
13 | CCc1cccc(NC(=O)Nc2ccc(Oc3ccc4nc(NC(=O)OC)[nH]c4c3)cc2)c1 |  | -99.4% (inactive)
14 | COc1cccc(-n2ncc3c(NN=Cc4ccncc4)ncnc32)c1 | 0.0923 µM (active) | 
15 | COc1cc(C=NNc2ncnc3[nH]ncc23)ccc1O | 0.232 µM (active) | 
16 | COc1cc2ncn(-c3cc(OCc4ccccc4C(F)(F)F)c(C(C)=O)s3)c2cc1OC |  | 35.8% (inactive)
17 | CC(C)COC(=O)c1ccc2[nH]c(O)c(C=Nc3ccc(S(N)(=O)=O)cc3)c2c1 | 9.23 µM (active) | 
18 | CCn1c(-c2nonc2N)nc2cncc(C(=O)N3CCC(N)C3)c21 (stereo not given) |  | 10.7% (inactive)
19 | Fc1ccc(-c2ncn(C3CCNCC3)c2-c2ccnc(Oc3ccccc3)n2)cc1 | 11.6 µM (active) | 
20 | CS(=O)(=O)CCNCc1ccc(-c2ccc3ncnc(Nc4ccc(OCc5cccc(F)c5)c(C(F)(F)F)c4)c3c2)o1 |  | -14.6% (inactive)

Row | Compound | Potency | activity change, negative = inhibition
21 | COc1ccc(CNC(=O)c2ccc(-c3cc(-c4nnc(C)o4)ccc3C)cc2)cc1 |  | 4.11% (inactive)
22 | Cc1ccc(O)cc1Nc1ccnc2cc(-c3ccccn3)ccc12 | 0.0073 µM (active) | 
23 | COc1cccc(-n2ncc3c(NN=Cc4ccc(F)cc4)ncnc32)c1 | 0.582 µM (active) | 
24 | COc1cc(Nc2ncc3c(C)nc(-c4cccc(Oc5ccccc5)c4)n3n2)cc(OC)c1OC | 5.19 µM (active) | 
25 | ON=C1CCc2cc(-c3nc(C4CCNCC4)[nH]c3-c3ccncc3)ccc21 |  | 229% (inactive)
26 | CCOc1nccc2c1nc(-c1nonc1N)n2CC |  | 28.2% (inactive)
27 | Cc1cc(O)cc(C)c1C=Cc1cncc(C(N)=O)c1 | 0.463 µM (active) | 
28 | CC1=C(C(=O)Nc2ccc3[nH]ncc3c2)C(c2ccc(F)cc2)NC(=O)N1 (stereo not given) | 26 µM (active) | 
29 | CC(C)=Cc1cccc2[nH]c(O)c(N=Nc3ccc(S(N)(=O)=O)cc3)c12 |  | -27.8% (inactive)
30 | CN1CCN(CCCNc2nc3ccc(Oc4ccc(NC(=O)Nc5cc(C(F)(F)F)ccc5F)cc4)cc3[nH]2)CC1 |  | -14.8% (inactive)
31 | Cc1cc(O)cc(C)c1C=Cc1cncc(C(=O)N(C)C)c1 | 23.2 µM (active) | 
32 | COc1cc2ncn(-c3cc(OCc4ccccc4Cl)c(C(N)=O)s3)c2cc1OC | 5.19 µM (active) | 
33 | Fc1ccc(-c2ncn(C3CCNCC3)c2-c2ccnc(Oc3cccc(C(F)(F)F)c3)n2)cc1 |  | 10.2% (inactive)
34 | Clc1ccc(CNc2nccc(-c3cnn4ncccc34)n2)cc1 |  | -10.4% (inactive)
35 | CNC(=O)c1cncc(C=Cc2c(C)cccc2C)c1 | 0.463 µM (active) | 
36 | COc1cc2c(cc1Nc1nc(Nc3cccc(F)c3C(N)=O)c3cc[nH]c3n1)N(C(=O)CN1CCN(C(C)C)CC1)CC2 |  | 116% (inactive)
37 | CCn1c(-c2nonc2N)nc2c(C#CC(C)(C)O)ncc(OCC3CCCN3)c21 (stereo not given) | 26 µM (active) | 
38 | Fc1ccc(-c2ncn(C3CCNCC3)c2-c2ccnc(Oc3ccc(Oc4ccccc4)cc3)n2)cc1 |  | -0.381% (inactive)
39 | O=C1NC(=O)C(N2CCc3ccccc32)=C1c1ccc(Cl)cc1 |  | -3.14% (inactive)
40 | COc1cc(C=NNc2ncnc3c2cnn3Cc2ccccc2)ccc1O | 0.116 µM (active) | 
